Test [1] is described as follows: qHTS assay to identify small molecule antagonists of the glucocorticoid receptor (GR) signaling pathway - cell viability counter screen (AID 720693). Note: nearly all actives have a fitted effect of over 55% in size. Note: potency is the fitted concentration of half-maximal effect. Conditions: GR-bla HeLa viability, CellTiter-Glo luminescence, 18 h, with 5 nM dexamethasone present; series mostly up to 58.5 µM. For orientation: Quantitative high-throughput screening tests each substance at several concentrations.

The nature of test [2]: qHTS assay for identifying genotoxic compounds that show differential cytotoxicity against isogenic chicken DT40 cell lines with known DNA damage response pathways - wild type cell line (AID 743012). Note: potency is the fitted concentration of half-maximal effect; nearly all actives have a fitted effect of over 60% in size. Conditions: DT40 wild type chicken cells viability, CellTiter-Glo, 40 h; series mostly up to 68.4 µM. Put shortly:
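Using parental DT40 (300 cells/well), compounds delivered in DMSO incubate 40 h at 37 C/5% CO2. CellTiter-Glo reagent then stands 30 min at room temperature, and luminescence gives cell viability.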

The nature of test [3]: qHTS assay for identifying genotoxic compounds that show differential cytotoxicity against isogenic chicken DT40 cell lines with known DNA damage response pathways - Rad54/Ku70 mutant cell line (AID 743015). Note: nearly all actives have a fitted effect of over 60% in size. Note: potency is the fitted concentration of half-maximal effect. The note with it: DT40 Rad54/Ku70 mutant viability, CellTiter-Glo, 40 h; series mostly up to 66.8 µM.
The target in test [4] is Androgen receptor (Homo sapiens) (UniProt P10275). The experiment in a line: qHTS assay to identify small molecule agonists of the androgen receptor (AR) signaling pathway using the MDA cell line (AID 743040; note: nearly all actives have a fitted effect of over 20% in size). Conditions: MDA-kb2 AR-luc cells, MMTV luciferase, 16 h; series mostly up to 70.3 µM. A digest of the protocol:
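MDA-kb2 breast carcinoma cells stably carrying an MMTV-driven luciferase reporter (AR- and GR-responsive) were seeded and held 5 h at 37C, 0% CO2, then exposed to compounds in DMSO for 16 h. Luminescence was read 30 min after ONE-Glo addition.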

The nature of test [5]: qHTS assay to identify small molecule antagonists of the thyroid receptor (TR) signaling pathway (AID 743065). Note: nearly all actives have a fitted effect of over 55% in size. Note: potency is the fitted concentration of half-maximal effect. Conditions: GH3.TRE-Luc, T3-stimulated luciferase inhibition, 23.5 h; series mostly up to 70.3 µM. Put shortly: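 GH3.TRE-Luc rat pituitary cells carrying two TR response elements driving luciferase were plated for 4 h, given compound plus 1 nM T3 (final), and incubated 23.5 h at 37 C. ONE-Glo luminescence measured reporter inhibition; CellTiter-Fluor fluorescence tracked cytotoxicity.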

In test [6] the test system is thyroid hormone receptor (rat, GH3 cells). The experiment in a line: qHTS assay to identify small molecule agonists of the thyroid receptor (TR) signaling pathway (AID 743066; calls by dose curve). The note with it: GH3.TRE-Luc cells, TR agonist luciferase, 24 h; series mostly up to 83.9 µM.
The nature of test [7]: qHTS assay to identify small molecule antagonists of the estrogen receptor alpha (ER-alpha) signaling pathway - cell viability counter screen (AID 743074; calls by dose curve; note: nearly all actives have a fitted effect of over 45% in size). The note with it: ERalpha-bla HEK293 viability, CellTiter-Glo luminescence, 18 h; series mostly up to 69.4 µM.
Test [8] is described as follows: qHTS assay to identify small molecule antagonists of the estrogen receptor alpha (ER-alpha) signaling pathway using the BG1 cell line - cell viability counter screen (AID 743081).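 Note: compound given together with 17beta-estradiol as the ER stimulus; nearly all actives have a fitted effect of over 45% in size.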 Conditions: BG1Luc4E2 viability, CellTiter-Fluor, 22 h; series mostly up to 70.3 µM.
In a further test the target is Aromatase (Homo sapiens) (UniProt P11511). Kind of test: qHTS assay to identify aromatase inhibitors (AID 743083). Note: nearly all actives have a fitted effect of over 55% in size. Note: potency is the fitted concentration of half-maximal effect. Conditions: MCF-7 aro ERE, testosterone-driven ERE luciferase, 24 h; series mostly up to 70.3 µM.
Chain of Aromatase (Homo sapiens) (P11511 whole entry, looked up): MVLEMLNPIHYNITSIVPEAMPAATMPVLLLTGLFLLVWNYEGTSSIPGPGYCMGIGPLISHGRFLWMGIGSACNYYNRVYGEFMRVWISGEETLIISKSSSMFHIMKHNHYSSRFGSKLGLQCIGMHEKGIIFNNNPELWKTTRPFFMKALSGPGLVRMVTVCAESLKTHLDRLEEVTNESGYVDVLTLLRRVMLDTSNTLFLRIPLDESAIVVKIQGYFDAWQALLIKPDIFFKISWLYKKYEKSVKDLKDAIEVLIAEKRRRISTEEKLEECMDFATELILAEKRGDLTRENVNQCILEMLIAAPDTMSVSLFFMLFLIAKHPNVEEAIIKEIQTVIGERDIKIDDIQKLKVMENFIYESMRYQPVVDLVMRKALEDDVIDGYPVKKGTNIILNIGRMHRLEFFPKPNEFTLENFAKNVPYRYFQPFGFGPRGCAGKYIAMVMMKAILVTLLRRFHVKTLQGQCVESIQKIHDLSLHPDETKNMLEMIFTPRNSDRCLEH
Test [9] in a line: qHTS assay for identifying genotoxic compounds that show differential cytotoxicity against isogenic chicken DT40 cell lines with known DNA damage response pathways - Rev3 mutant cell line (AID 743014). Note: potency is the fitted concentration of half-maximal effect; nearly all actives have a fitted effect of over 55% in size. Conditions: chicken DT40 Rev3-/- viability, CellTiter-Glo, 40 h; series mostly up to 68.4 µM.
Test [10] is described as follows: qHTS assay to identify small molecule antagonists of the androgen receptor (AR) signaling pathway - cell viability counter screen (AID 743033; note: nearly all actives have a fitted effect of over 45% in size). Conditions: AR-bla HEK293 viability, CellTiter-Glo luminescence, 16 h; series mostly up to 58.5 µM.
Test [11] is described as follows: qHTS assay to identify small molecule antagonists of the androgen receptor (AR) signaling pathway using the MDA cell line - cell viability counter screen (AID 743041; note: nearly all actives have a fitted effect of over 45% in size). Conditions: MDA-kb2 viability, CellTiter-Fluor, 16 h, cells co-treated with R1881 androgen agonist; series mostly up to 70.3 µM. Put shortly: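 MDA-kb2 AR-luc human breast carcinoma cells (MMTV-luciferase, AR/GR responsive) were treated with compounds plus R1881 agonist for 16 h at 37 °C. Viability was read as CellTiter-Fluor fluorescence in the same wells as the reporter assay.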

Test [12] is described as follows: qHTS assay to identify small molecule antagonists of the thyroid receptor (TR) signaling pathway - cell viability counter screen (AID 743064). Note: nearly all actives have a fitted effect of over 50% in size. Note: potency is the fitted concentration of half-maximal effect. The note with it: GH3.TRE-Luc viability, CellTiter-Fluor, 24 h; series mostly up to 70.3 µM. Put shortly: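 Counter screen for cytotoxicity: compound plus T3 (1 nM final) on GH3.TRE-Luc cells, 23.5 h at 37 °C, then fluorescence viability readout with CellTiter-Fluor.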

The target in test [13] is Estrogen receptor (Homo sapiens) (UniProt P03372). Kind of test: qHTS assay to identify small molecule antagonists of the estrogen receptor alpha (ER-alpha) signaling pathway (AID 743069; active = well fitted curve in the direction sought with a large enough effect in the signal ratio in the repeat runs, not every such curve was filed as active; the % refers to the signal ratio). The note with it: HEK293 ER-alpha-UAS-bla, beta-lactamase ratio, antagonist mode; series mostly up to 69.4 µM. Put shortly: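 HEK293 cells stably carrying an ER-alpha-UAS-bla beta-lactamase reporter were pre-cultured overnight in 2% charcoal-stripped FBS medium. Test compounds in DMSO were added together with 17beta-estradiol for 18 hr at 37C. Read-out was fluorescence after 2 hr with LiveBLAzer B/G FRET substrate at room temperature.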
Chain of Estrogen receptor (Homo sapiens) (P03372 whole entry, looked up): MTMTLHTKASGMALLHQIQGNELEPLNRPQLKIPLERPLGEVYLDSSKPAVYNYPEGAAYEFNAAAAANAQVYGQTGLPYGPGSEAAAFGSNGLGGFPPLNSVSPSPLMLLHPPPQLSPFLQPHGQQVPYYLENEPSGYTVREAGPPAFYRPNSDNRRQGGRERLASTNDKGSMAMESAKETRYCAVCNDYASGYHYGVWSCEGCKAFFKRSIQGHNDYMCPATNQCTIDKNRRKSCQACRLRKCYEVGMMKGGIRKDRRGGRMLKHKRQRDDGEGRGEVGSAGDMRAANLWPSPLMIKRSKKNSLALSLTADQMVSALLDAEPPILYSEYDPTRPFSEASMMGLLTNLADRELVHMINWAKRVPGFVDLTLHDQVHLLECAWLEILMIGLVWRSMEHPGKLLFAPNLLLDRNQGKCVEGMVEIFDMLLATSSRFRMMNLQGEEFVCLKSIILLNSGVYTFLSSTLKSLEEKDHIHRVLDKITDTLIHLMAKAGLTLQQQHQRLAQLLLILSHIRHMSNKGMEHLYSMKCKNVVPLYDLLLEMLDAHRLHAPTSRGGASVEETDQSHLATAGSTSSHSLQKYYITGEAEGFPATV

Test [14] is described as follows: qHTS assay to identify small molecule antagonists of the estrogen receptor alpha (ER-alpha) signaling pathway using the BG1 cell line (AID 743080; calls by dose curve;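 note: BG1 cells stimulated with 17beta-estradiol alongside compound; nearly all actives have a fitted effect of over 25% in size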). Conditions: BG1Luc4E2 ERE-luciferase antagonist mode, luminescence; series mostly up to 70.3 µM. A digest of the protocol: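 Readout is ONE-Glo luminescence, taken 30 min at room temperature after reagent addition, preceded by a CellTiter-Fluor viability read; BG1-Luc-4E2 cells had received compound and 17beta-estradiol for 21.5 h at 37 C.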

Test [15] has as its target Estrogen receptor (Homo sapiens) (UniProt P03372). Kind of test: qHTS assay to identify small molecule agonists of the estrogen receptor alpha (ER-alpha) signaling pathway (AID 743075; calls by dose curve). The note with it: HEK293 ER-alpha-UAS-bla, beta-lactamase FRET ratio, 18 h; series mostly up to 70.1 µM.
Test [16] has the same target. The experiment in a line: qHTS assay to identify small molecule agonists of the estrogen receptor alpha (ER-alpha) signaling pathway using the BG1 cell line (AID 743079). Note: nearly all actives have a fitted effect of over 20% in size. Conditions: BG1Luc4E2 cells, ERE-luciferase agonist, 22 h; series mostly up to 70.3 µM.
In test [17] the target is Androgen receptor (Homo sapiens) (UniProt P10275). The experiment in a line: qHTS assay to identify small molecule antagonists of the androgen receptor (AR) signaling pathway using the MDA cell line (AID 743042; note: nearly all actives have a fitted effect of over 55% in size; note: potency is the fitted concentration of half-maximal effect). Conditions: MDA-kb2 AR-luc, MMTV luciferase, R1881 antagonist, 16 h; series mostly up to 70.3 µM. Put shortly: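 MDA-kb2 cells (human breast carcinoma, stably carrying an MMTV-luciferase reporter responsive to AR and GR) were plated at 3,000 cells/well and preincubated 5 hr at 37C, then given compound plus R1881 agonist for 16 h. ONE-Glo luminescence was read.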
Chain of Androgen receptor (Homo sapiens) (P10275 whole entry, looked up): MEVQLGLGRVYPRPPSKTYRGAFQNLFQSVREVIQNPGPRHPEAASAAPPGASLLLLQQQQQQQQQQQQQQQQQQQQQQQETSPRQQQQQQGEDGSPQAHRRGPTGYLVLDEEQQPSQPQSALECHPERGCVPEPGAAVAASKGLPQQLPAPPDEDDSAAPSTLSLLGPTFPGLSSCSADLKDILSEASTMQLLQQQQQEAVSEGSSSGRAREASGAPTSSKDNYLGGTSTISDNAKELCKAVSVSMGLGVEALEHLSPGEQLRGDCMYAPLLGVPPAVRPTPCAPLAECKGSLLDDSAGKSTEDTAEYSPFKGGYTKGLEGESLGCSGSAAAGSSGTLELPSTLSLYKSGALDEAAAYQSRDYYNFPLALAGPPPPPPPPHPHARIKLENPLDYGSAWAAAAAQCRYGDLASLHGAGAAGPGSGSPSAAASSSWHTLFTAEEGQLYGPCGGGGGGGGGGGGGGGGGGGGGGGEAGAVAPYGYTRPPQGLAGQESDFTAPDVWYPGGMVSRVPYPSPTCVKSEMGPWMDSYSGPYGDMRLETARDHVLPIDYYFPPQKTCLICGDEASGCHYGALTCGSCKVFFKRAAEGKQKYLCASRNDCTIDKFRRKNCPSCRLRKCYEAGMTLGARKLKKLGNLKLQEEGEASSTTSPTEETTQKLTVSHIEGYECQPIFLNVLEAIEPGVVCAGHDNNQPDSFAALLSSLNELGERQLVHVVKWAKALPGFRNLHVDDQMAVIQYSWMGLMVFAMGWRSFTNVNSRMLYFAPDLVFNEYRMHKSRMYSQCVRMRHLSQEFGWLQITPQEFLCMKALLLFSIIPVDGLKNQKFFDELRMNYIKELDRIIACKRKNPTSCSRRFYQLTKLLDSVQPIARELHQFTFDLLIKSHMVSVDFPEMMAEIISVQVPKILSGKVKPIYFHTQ

Test [18] shares this target. The experiment in a line: qHTS assay to identify small molecule antagonists of the androgen receptor (AR) signaling pathway (AID 743035; active = well fitted inhibition curve with a large enough effect in the signal ratio in the repeat runs, not every such curve was filed as active; the % refers to the signal ratio; note: potency is the fitted concentration of half-maximal effect). The note with it: HEK293 AR-UAS-bla, R1881-stimulated, beta-lactamase FRET, 16 h; series mostly up to 58.5 µM. A digest of the protocol: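 Using qHTS, AR-UAS-bla GripTite HEK293 cells received compound, then R1881, and were cultured 16 h at 37C/5% CO2 before a 2 h room-temperature LiveBLAzer B/G FRET substrate step and fluorescence measurement.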

Several values for one entry are separate records, joined by “and”; a condition that tells them apart may be missing. Equal values may be shown once. Results filed as inconclusive are left out. Activity calls are given as the source filed them. Unless noted, calls come from the whole dose curve; as a rule, active = well fitted curve in the direction sought with a large enough effect in the repeat runs; inconclusive = weak or mixed curves; inactive = no such curve, though single readings can be large; an effect the other way counts as inactive or inconclusive.

From PubChem BioAssay (Tox21) come the findings set out here.

As for `CCC(C)c1cc([N+](=O)[O-])cc([N+](=O)[O-])c1OC(=O)C=C(C)C` (configuration not stated), the Potency result in test [1], in test [4], in test [7] and in [8] was “inactive” in each case. The Potency is 21.7 µM (active) in test [2], 19.3 µM (active) in test [3], 21.7 µM (active) in test [5] and 48.6 µM (active) with Aromatase (Homo sapiens). The outcome in test [6] was inactive.

As to `Clc1ccc(C(c2ccccc2Cl)C(Cl)(Cl)Cl)cc1` (configuration not stated), the Potency in test [2] is 45.1 µM (active); in [9], 45.1 µM (active); in [3] it was 28.4 µM (active); in test [12] it was 27.5 µM (active) and 40.2 µM (active); in test [5], 27.5 µM (active) and 40.2 µM (active). Further, the Potency entry in test [10], in [11], in [13], in [7], in [14] and in [8] was “inactive” in each case. Besides, the Potency result with Aromatase (Homo sapiens) was “inactive”. In addition, the compound was called inactive in test [6].

With `BrCBr`, the Potency result in test [1], in test [10], in [11], in test [12], in test [5] and in test [13] was “inactive” throughout. The Potency result (in test [7]; in test [15]; in [16]; in test [14]; in test [8]; in the test with Aromatase (Homo sapiens)) was “inactive” each time. For the same compound, in test [6], the call was inactive.

As for `N#CC(Cl)Cl`, the Potency entry in test [1], in test [11], in [17], in [7] and in test [8] was “inactive” throughout. Further, the Potency in test [9] and in test [12] was 59.5 µM (active) each time.

Turning to `CCCCCCCCCBr`, the Potency entry in test [1], in [3], in [10], in test [11], in test [12] and in test [5] was “inactive” throughout. Besides, the Potency entry in [13], in [7], in test [15], in [16], in [14] and in [8] was “inactive” each time. In addition, the Potency result with Aromatase (Homo sapiens) is “inactive”. Moreover, in test [6], the result was inactive.

For `COP(=O)(OC)SCn1c(=O)oc2cc(Cl)cnc21`, the values for the Potency (in test [1]; in [17]; in the test with Aromatase (Homo sapiens)) were 49 µM (active), 48.6 µM (active) and 19.3 µM (active), respectively. The Potency result in test [10], in [11], in test [5], in test [13], in [7] and in test [15] was “inactive” throughout. Further, the Potency entry in test [16] and in test [8] was “inactive” in each case. Further, the compound was classed as inactive in [6].

For `S=C=Nc1cccc2ccccc12`, the Potency result in test [1], in test [10], in [4], in test [11], in test [12] and in test [5] was “inactive” each time. Moreover, the Potency entry in test [7], in test [15] and in test [8] was “inactive” throughout. The Potency is 60.5 µM (active) in test [9], 48.5 µM (active) in test [18] and 27 µM (active) with Aromatase (Homo sapiens). In addition, in [6], the result was inactive.

In the case of `c1ccc(OCC2CO2)cc1` (configuration not stated), the Potency result in [1], in [11], in [12], in [5], in test [7] and in [8] was “inactive” in each case. In the test with Aromatase (Homo sapiens), the Potency result is “inactive”. In addition, in [6], the call was inactive.

On to `FC(F)(F)c1cccc(C2=CCN(CCc3ccc4ccccc4c3)CC2)c1`, for which the Potency result in test [1], in test [11], in test [12], in test [5], in test [7] and in test [8] was “inactive” each time. Besides, the Potency result with Aromatase (Homo sapiens) is “inactive”. Besides, in test [6], the result was inactive.
